From PubChem BioAssay
The source made the active and inactive calls. Unless noted, no stated cut-off is given here; in the data, active means inhibition above about 25%; inactive means the rest.

Key:
[1] = target: Nuclear receptor coactivator 3 (Homo sapiens) (UniProt Q9Y6Q9); assay: NCOA3 GAL4-fusion reporter inhibition – cell-based, luminescence, quadruplicate, confirmation (AID 588792;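 active means mean inhibition over 43.08%, the solvent-only control mean plus 3 SD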;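 further: 0% = DMSO treated cells and 100% = gossypol at 36 µM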); conditions: HEK293 GAL4-SRC3 luciferase reporter, at 3.6 µM, stronger effect = higher value
Sequence of Nuclear receptor coactivator 3 (Homo sapiens) (Q9Y6Q9 whole entry, looked up, the tested form may be a part): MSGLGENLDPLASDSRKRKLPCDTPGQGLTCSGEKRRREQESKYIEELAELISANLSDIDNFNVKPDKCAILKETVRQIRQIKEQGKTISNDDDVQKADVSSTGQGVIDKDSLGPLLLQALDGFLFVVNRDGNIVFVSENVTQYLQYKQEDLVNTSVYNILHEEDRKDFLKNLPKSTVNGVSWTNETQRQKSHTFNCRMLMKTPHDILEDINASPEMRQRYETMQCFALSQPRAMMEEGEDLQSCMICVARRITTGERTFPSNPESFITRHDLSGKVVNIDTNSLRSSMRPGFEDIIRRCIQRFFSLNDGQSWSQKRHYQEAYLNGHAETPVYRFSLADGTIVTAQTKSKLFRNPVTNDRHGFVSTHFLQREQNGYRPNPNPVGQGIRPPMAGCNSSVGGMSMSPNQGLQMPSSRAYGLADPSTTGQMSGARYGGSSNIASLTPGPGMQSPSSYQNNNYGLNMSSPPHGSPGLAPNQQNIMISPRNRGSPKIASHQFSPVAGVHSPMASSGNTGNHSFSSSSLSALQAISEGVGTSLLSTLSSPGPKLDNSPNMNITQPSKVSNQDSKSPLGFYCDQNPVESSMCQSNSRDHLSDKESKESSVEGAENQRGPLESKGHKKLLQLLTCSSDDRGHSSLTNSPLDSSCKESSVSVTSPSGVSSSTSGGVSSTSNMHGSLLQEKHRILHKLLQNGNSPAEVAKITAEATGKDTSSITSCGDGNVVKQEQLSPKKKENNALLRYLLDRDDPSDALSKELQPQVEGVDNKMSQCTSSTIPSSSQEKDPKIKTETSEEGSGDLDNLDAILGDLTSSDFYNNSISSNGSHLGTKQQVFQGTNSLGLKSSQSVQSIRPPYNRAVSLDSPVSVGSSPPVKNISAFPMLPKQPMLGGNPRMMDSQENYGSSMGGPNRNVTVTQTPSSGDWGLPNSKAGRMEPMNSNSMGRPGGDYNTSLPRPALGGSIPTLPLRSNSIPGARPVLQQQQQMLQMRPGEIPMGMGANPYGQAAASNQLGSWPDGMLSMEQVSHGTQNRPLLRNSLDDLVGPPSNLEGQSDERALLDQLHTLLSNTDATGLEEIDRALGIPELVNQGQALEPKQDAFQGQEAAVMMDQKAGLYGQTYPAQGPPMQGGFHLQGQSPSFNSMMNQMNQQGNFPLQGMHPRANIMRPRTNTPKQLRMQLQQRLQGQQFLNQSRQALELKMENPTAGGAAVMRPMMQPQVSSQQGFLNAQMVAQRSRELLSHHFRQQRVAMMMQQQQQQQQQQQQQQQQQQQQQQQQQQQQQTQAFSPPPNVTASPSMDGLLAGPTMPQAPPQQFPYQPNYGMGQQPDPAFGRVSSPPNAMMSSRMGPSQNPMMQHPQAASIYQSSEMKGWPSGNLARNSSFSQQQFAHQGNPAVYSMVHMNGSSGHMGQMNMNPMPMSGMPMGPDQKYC

[2] = system: transactivating tegument protein VP16 (Human herpesvirus 1), Gal4-VP16 luciferase reporter; assay: repression of VP16-driven luciferase reporter – cell-based, luminescence, high throughput, counter-screen for SRC3 inhibitor project (AID 588794; in the data active means inhibition above about 30%); conditions: mammalian cells, at 3.6 µM, stronger effect = higher value
[3] = target: Nuclear receptor coactivator 1 (Homo sapiens) (UniProt Q15788); assay: NCOA1 GAL4-fusion reporter inhibition – cell-based, luminescence, quadruplicate, confirmation (AID 588820;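 active means mean inhibition above 46.68%, the untreated control wells mean plus 3 SD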;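 further: 0% = DMSO wells and 100% = gossypol 36 µM treated wells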); conditions: HEK293 GAL4-SRC1 luciferase reporter, at 3.6 µM, stronger effect = higher value
Sequence of Nuclear receptor coactivator 1 (Homo sapiens) (Q15788 whole entry, looked up, the tested form may be a part): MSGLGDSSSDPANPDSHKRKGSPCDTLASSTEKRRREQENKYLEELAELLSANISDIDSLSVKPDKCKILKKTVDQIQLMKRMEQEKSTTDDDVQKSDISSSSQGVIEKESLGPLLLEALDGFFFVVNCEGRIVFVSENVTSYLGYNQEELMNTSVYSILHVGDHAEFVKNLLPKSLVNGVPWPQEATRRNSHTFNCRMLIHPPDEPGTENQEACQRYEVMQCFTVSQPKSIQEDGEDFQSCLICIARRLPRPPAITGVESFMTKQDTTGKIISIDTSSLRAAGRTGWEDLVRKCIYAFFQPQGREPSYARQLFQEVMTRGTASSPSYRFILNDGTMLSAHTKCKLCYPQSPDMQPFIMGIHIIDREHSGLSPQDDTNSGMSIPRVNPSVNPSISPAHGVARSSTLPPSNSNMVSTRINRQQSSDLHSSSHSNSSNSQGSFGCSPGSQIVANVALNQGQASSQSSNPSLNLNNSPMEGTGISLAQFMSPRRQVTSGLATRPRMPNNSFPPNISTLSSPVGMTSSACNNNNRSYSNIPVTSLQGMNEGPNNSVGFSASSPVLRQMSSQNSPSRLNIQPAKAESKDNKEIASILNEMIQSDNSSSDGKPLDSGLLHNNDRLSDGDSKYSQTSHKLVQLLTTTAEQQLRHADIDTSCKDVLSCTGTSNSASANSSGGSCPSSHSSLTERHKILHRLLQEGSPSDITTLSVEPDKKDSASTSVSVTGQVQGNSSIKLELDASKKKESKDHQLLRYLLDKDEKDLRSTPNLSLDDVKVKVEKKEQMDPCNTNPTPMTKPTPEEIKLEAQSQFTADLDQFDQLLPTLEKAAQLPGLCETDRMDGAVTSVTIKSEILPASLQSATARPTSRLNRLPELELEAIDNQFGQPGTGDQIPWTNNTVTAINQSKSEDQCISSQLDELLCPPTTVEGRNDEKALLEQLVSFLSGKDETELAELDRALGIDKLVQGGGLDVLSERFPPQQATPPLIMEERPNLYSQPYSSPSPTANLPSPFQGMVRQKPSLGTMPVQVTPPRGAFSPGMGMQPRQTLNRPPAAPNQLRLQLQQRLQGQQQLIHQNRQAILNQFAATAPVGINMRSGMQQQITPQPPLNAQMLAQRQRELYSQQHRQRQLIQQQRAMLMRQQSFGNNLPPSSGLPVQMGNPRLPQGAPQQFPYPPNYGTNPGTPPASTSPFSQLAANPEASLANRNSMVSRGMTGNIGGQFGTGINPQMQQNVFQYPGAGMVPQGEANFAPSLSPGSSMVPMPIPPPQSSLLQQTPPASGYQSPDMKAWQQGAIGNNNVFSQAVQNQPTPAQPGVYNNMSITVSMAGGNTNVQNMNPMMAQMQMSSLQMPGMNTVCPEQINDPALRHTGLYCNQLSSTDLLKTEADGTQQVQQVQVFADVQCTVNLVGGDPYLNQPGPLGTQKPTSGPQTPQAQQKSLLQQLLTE

[4] = repression of VP16-driven luciferase reporter – cell-based, luminescence, high throughput, counter-screen for SRC1 inhibitor project (AID 588824); conditions: cell-based VP16 transactivation luciferase luminescence; at 3.6 µM; stronger effect = higher value
[5] = system: transactivating tegument protein VP16 (Human herpesvirus 1); assay: compounds suppressing VP16-driven luciferase signal – cell-based, luminescence, single concentration, counter-screen for SRC2 inhibitor project (AID 652007; in the data active means inhibition above about 36%); conditions: cell-based VP16 transactivation luciferase reporter, at 8.9 µM, stronger effect = higher value
[6] = target: Nuclear receptor coactivator 2 (Homo sapiens) (UniProt Q15596); assay: inhibition of GAL4-SRC2 driven luciferase expression – cell-based, luminescence, HEK293, triplicate, confirmation (AID 652008;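 active means mean inhibition above 46.5%, the solvent-only control mean plus 3 SD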;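 further: 0% = DMSO-treated cells and 100% = Gossypol at 36 µM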); conditions: HEK293 GAL4-SRC2 luciferase reporter, at 8.9 µM, stronger effect = higher value
Sequence of Nuclear receptor coactivator 2 (Homo sapiens) (Q15596 whole entry, looked up, the tested form may be a part): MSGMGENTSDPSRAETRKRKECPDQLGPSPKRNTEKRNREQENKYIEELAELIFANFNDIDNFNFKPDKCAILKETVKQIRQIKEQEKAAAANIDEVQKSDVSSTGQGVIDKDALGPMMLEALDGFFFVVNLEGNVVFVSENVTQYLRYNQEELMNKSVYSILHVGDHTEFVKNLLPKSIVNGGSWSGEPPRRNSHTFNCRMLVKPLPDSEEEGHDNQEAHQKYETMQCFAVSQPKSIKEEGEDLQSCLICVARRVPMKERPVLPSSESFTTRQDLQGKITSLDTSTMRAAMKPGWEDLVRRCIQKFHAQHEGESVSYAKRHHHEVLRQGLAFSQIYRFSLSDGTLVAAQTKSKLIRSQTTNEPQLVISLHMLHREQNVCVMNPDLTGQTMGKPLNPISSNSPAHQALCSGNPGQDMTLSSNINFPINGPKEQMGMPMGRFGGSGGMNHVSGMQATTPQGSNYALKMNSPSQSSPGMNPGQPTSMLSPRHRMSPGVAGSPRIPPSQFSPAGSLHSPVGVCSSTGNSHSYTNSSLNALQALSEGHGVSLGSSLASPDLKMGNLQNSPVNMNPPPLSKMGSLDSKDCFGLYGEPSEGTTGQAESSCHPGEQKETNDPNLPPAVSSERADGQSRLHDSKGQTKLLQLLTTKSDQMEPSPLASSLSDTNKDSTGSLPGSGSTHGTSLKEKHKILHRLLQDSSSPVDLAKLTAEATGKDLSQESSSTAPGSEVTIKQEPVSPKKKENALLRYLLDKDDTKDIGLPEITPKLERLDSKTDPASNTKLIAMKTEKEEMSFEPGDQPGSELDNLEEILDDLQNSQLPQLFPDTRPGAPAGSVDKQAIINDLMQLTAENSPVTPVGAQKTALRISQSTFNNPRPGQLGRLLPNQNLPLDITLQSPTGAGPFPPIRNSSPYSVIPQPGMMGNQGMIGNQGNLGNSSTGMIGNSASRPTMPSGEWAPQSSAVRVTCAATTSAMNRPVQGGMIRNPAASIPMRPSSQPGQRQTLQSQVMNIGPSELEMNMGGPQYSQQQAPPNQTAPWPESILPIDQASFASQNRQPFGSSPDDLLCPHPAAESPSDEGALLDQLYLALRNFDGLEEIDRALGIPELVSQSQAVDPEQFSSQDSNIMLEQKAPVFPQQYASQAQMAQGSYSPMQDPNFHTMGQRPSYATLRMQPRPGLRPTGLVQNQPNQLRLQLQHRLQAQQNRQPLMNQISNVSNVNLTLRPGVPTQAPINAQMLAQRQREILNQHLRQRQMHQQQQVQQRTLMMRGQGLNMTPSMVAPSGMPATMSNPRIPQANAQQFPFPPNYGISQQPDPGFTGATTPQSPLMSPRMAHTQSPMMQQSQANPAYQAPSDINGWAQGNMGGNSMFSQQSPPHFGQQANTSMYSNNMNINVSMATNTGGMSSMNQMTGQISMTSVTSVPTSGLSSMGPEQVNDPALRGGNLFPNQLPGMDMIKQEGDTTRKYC

Measured: inhibition

Cc1csc(SCC(=O)c2cc(C)n(Cc3cccs3)c2C)n1
inactive: [1] 9.06% | [2] -12.3% | [3] -81.8% | [4] -42.6% | [5] -28.2% | [6] 31.4%

Cc1nc2cc(N3CCN(C)CC3)c(NC(=O)Cc3ccccc3)cc2c(=O)n1Cc1ccccc1
inactive: [1] 17.6% | [2] 10.3% | [3] -11.5% | [4] -3.19% | [5] 4.08% | [6] 34.5%

Cc1ccc(C(=O)Nc2cnc3ccccc3c2)cc1
active: [1] 44.4% | [5] 50.7% | [6] 84.9%
inactive: [2] 9.25% | [3] -70.2% | [4] 23.4%

S=c1[nH]nc(C2CCCCC2)n1/N=C/c1ccncc1
inactive: [5] 10.3%
active: [1] 75.2% | [2] 60.4% | [3] 64.6% | [4] 60.1% | [6] 51.4%
